The source of these data is publication PMC5540273 (PLoS ONE, 2017).

Each structure is given as a SMILES string.
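Also: KINOMEscan kinase panel screen.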

This assay relates to MAP3K2. As to conditions: concentration: 1 μM, replicates: in singlicate; n = 1.
In the case of `CC(C)(C)c1ccc2nccc(Nc3cccc(O)c3)c2c1` [GW856795], the “%Inh” value turned out to be 0%. On to `COc1cc2c(cc1OCCN1CCNCC1)ncc1c3ccc(C#N)cc3[nH]c21`, for which the “%Inh” value is recorded as 4%. As for `COc1cc(Nc2nccc(-c3c(-c4cccc(NC(=O)c5c(F)cccc5F)c4)nn4ccccc34)n2)cc(OC)c1OC` [GSK323521], the figure is 56%; as for `Cc1ccc(S(=O)(=O)Nc2ccc(Nc3nccc(Nc4cccc5[nH]ncc45)n3)cc2)cc1` [GSK581271], 3%; as for `CCc1ccc(-c2ccc3c(c2)-c2c(cnn2C)S(=O)(=O)N3C)cc1`, 0%. As for `O=C(Nc1cccc(-c2nn3ncccc3c2-c2ccnc(Nc3ccccc3)n2)c1)c1c(F)cccc1F` [GSK198271], the figure is 35%. As for `Fc1ccc(-c2ncn(C3CCNCC3)c2-c2ccnc(Oc3ccc(-c4ccccc4)cc3)n2)cc1` [SB-245391], the “%Inh” value amounted to 22%. Regarding `CN(c1ccc(NC(=O)Nc2cc(C(F)(F)F)ccc2F)cc1)c1ccnc(Nc2ccc(S(N)(=O)=O)cc2)n1` [GW809893], the “%Inh” value was determined as 7%. As to `CC(=O)Nc1nc2cnc(Nc3cc(NC(=O)c4cccc(C5(C#N)CC5)c4Cl)ccc3C)nc2s1`, the “%Inh” value came to 0%. As to `Cl.c1ccc(-c2ccc3c(Nc4ccc5[nH]ncc5c4)ccnc3c2)nc1` [GW440137], the “%Inh” value was found to be 0%. As to `COc1cc(Nc2ncc3c(C)nc(-c4cc5ccccc5[nH]4)n3n2)cc(OC)c1OC` [GW869516], the “%Inh” value came out at 0%. For `COC(=O)Nc1nc2ccc(Oc3ccc(NC(=O)Nc4cc(C(F)(F)F)ccc4F)cc3)cc2n1C.Cl` [GW692089] the value was 0%; for `Nc1n[nH]c2cnc(-c3ccccc3)cc12` [SB-642124], 12%. For `COc1cc(Nc2nccc(N3CCC(NC(=O)Nc4cccc(C(C)=O)c4)C3)n2)cc(OC)c1OC` (stereo not shown) [GSK1379753] the value was 22%; for `O=C(NC1CCN(c2ccnc(Nc3ccc(F)cc3)n2)C1)c1cc2ccccc2s1` (stereo not shown) [GSK1379716], 12%. Turning to `c1ccc(-c2cnc3nccnn23)cc1` [AH20685], the “%Inh” value is 0%. As for `Nc1ncnc2c1nc(-c1ccccc1)n2-c1ccccc1` [SKF-97293], the figure is 28%; as for `CN(C)Cc1ccc(-c2ccc3c(Nc4ccc(Oc5ccccn5)cc4)ccnc3c2)o1` [GW567148], 0%; as for `COc1cc(Nc2nccc(N3CCC(NC(=O)c4cc5ccccc5s4)C3)n2)cc(OC)c1OC` (stereo not shown) [GSK1379760], 0%. As for `Cl.Cl.NCC(NCc1ccc(-c2ccnc3[nH]ccc23)s1)c1ccccc1` (stereo not shown) [GSK1321565], the figure is 63%; as for `Cl.NC(=O)c1cccc(Nc2nccc(Nc3ccc(Oc4c(Cl)cccc4Cl)c(Cl)c3)n2)c1` [GW659009], 0%. As for `O=C(Nc1ccccc1F)NC1CCN(c2ccnc(Nc3ccc(F)cc3)n2)CC1` [GSK1379800], the figure is 0%; as for `Cc1ccc(C(=O)N2CC[C@@H](O)C2)cc1-n1c(C)cc(OCc2ccc(F)cc2F)c(Br)c1=O`, 0%. For the compound `CN(C)S(=O)(=O)c1cc(-c2ccc3nccc(-c4cccc(S(N)(=O)=O)c4)c3c2)cnc1N` [GSK1669921], the “%Inh” value stood at 0%. Regarding `O=c1[nH]cc(-c2ccc(N3CCOCC3)cc2)c2sc(-c3cn[nH]c3)cc12` [GSK2276055], the “%Inh” value is listed as 12%. As for `CCCCc1nn2ncccc2c1-c1ccnc(Nc2ccc(N3CCN(C)CC3)cc2)n1` [GW684941], the figure is 37%; as for `O=C(Nc1cccc(-c2nn3ccccc3c2-c2ccnc(Nc3cccc(F)c3)n2)c1)c1c(F)ccc(F)c1Cl` [GSK357952], 20%; as for `c1ccc(-c2n[nH]cc2Nc2ccnc3ccccc23)nc1` [GW694077], 38%. For `COc1cc(Nc2nccc(-c3c(-c4cccc(NC(=O)c5c(F)cccc5F)c4)nn4ncccc34)n2)cc(OC)c1OC` [GSK327238] the value was 95.4%; for `COc1cccc(C(=O)Nc2cccc(Oc3ccc4nc(NC(=O)C5CC5)cn4n3)c2)c1`, 0%.

Consider `COCCOCCOc1cc2ncc3c4ccc(C#N)cc4[nH]c3c2cc1OC`, for which the “%Inh” value is recorded as 0%. For `Nc1ncc(-c2ccc3nccc(-c4ccncc4)c3c2)cc1S(=O)(=O)N1CCOCC1` [GSK1627798] the value was 19%; for `Cc1cccc(NC(=O)Nc2ccc(Oc3ncnc4ccn(C)c34)cc2)c1`, 0%; for `CN1CCN(Cc2cccc(-c3ccc4c(Nc5ccc(Oc6ccccc6)cc5)ccnc4c3)c2)CC1` [GW578342], 0%. For `COc1cccc(C2=C(Nc3ccc(Cl)c(C(=O)O)c3)C(=O)NC2=O)c1` [SB-390769] the value was 100%; for `COc1ccc(Nc2nccc(NCCNC(=O)c3cc4ccccc4s3)n2)cc1` [GSK1379896], 0%. For `COc1ccc(CNC(=O)NC2CCN(c3ccnc(Nc4ccc(F)cc4)n3)CC2)cc1` [GSK1379788] the value was 0%.
